Measurements published in PubChem BioAssay AID1159580 (chemical genetic matrix, 2015).
Values joined by “and” are separate entries in the source; they are usually repeats but may differ in a detail not shown here. Equal entries are not always repeated. The campaign covered roughly 5,500 compounds. About 2,000 (36%) were called active. Not shown: some 18% with an inconclusive outcome. Rule as the data show it: active = normalized growth mostly below about 0.91 (no sharp cut-off); inconclusive = no clear call, values can overlap the other calls; inactive = mostly above about 0.92. Some of the results follow.

Test: chemical genetic growth profiling, strain panel (AID 1159580);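 also: tested at 20 µM; growth read once vehicle control cultures reached saturation at 30 °C; 1 = growth at the plate median or of vehicle wells; lower values mean less growth of the strain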
Details: S. cerevisiae deletion strains, growth OD

Measured: normalized growth

C=C(CC)C(=O)c1ccc(OCC(=O)O)c(Cl)c1Cl
active: locus YDL185W, strain tfp1, stronger effect = lower value 0.882 | locus YIL125W, strain kgd1, stronger effect = lower value 0.927 | locus YJR066W, strain TOR1, stronger effect = lower value 0.708 | locus YKL068W, stronger effect = lower value 0.91 | locus YLR113W, strain HOG1, stronger effect = lower value 0.551 | locus YNL183C, strain NPR1, stronger effect = lower value 0.828 | locus YNL271C, strain bni1, stronger effect = lower value 0.917 | locus YPR141C, strain kar3, stronger effect = lower value 0.902
inactive: locus YAL013W, strain DEP1, stronger effect = lower value 0.984 | locus YAL021C, strain ccr4, stronger effect = lower value 1 | locus YAL026C, strain drs2, stronger effect = lower value 0.98 | locus YAL030W, strain snc1, stronger effect = lower value 1.01 | locus YBL061C, strain skt5, stronger effect = lower value 1 | locus YBR009C, strain hhf1, stronger effect = lower value 1.01 | locus YBR021W, strain FUR4, stronger effect = lower value 1.02 | locus YBR023C, strain chs3, stronger effect = lower value 1.03 | locus YBR171W, strain sec66, stronger effect = lower value 1.01 | locus YBR229C, strain ROT2, stronger effect = lower value 0.951 | locus YBR231C, strain swc5, stronger effect = lower value 0.972 | locus YBR279W, strain paf1, stronger effect = lower value 1.01 | locus YCL011C, strain gbp2, stronger effect = lower value 1.03 | locus YCL016C, strain dcc1, stronger effect = lower value 1.04 | locus YCL029C, strain bik1, stronger effect = lower value 0.973 | locus YCL061C, strain MRC1, stronger effect = lower value 1.03 | locus YCL069W, strain vba3, stronger effect = lower value 1 | locus YCR088W, strain abp1, stronger effect = lower value 1.01 | locus YDL005C, strain med2, stronger effect = lower value 0.999 | locus YDL035C, strain GPR1, stronger effect = lower value 0.988 | locus YDL040C, strain nat1, stronger effect = lower value 0.994 | locus YDL074C, strain BRE1, stronger effect = lower value 0.986 | locus YDL101C, strain DUN1, stronger effect = lower value 0.983 | locus YDL134C, strain PPH21, stronger effect = lower value 0.972 | locus YDL192W, strain arf1, stronger effect = lower value 0.972 | locus YDR001C, strain nth1, stronger effect = lower value 1 | locus YDR069C, strain doa4, stronger effect = lower value 0.99 | locus YDR101C, strain arx1, stronger effect = lower value 0.92 | locus YDR137W, strain rgp1, stronger effect = lower value 1.01 | locus YDR150W, strain NUM1, stronger effect = lower value 0.976 | locus YDR159W, strain sac3, stronger effect = lower value 0.955 | locus YDR162C, strain NBP2, stronger effect = lower value 0.966 | locus YDR195W, strain ref2 0.974 | locus YDR297W, strain sur2, stronger effect = lower value 1.02 | locus YDR318W, strain mcm21, stronger effect = lower value 0.992 | locus YDR334W, strain swr1, stronger effect = lower value 1 | locus YDR335W, strain msn5, stronger effect = lower value 1.01 | locus YDR388W, stronger effect = lower value 0.972 | locus YDR392W, strain spt3, stronger effect = lower value 0.948 | locus YDR502C, strain sam2, stronger effect = lower value 0.984 | locus YEL003W, strain gim4, stronger effect = lower value 0.985 | locus YEL037C, strain rad23, stronger effect = lower value 1 | locus YEL061C, strain CIN8 (second series), stronger effect = lower value 1 | locus YEL061C, strain CIN8, stronger effect = lower value 0.996 | locus YER015W, strain faa2, stronger effect = lower value 0.993 | locus YER016W, strain bim1, stronger effect = lower value 0.993 | locus YER110C, stronger effect = lower value 0.963 | locus YER111C, strain swi4, stronger effect = lower value 1 | locus YER155C, strain BEM2 (second series), stronger effect = lower value 0.997 | locus YER155C, strain BEM2, stronger effect = lower value 0.998 | locus YER167W, strain BCK2, stronger effect = lower value 1 | locus YFR010W, strain ubp6, stronger effect = lower value 1.01 | locus YGL078C, strain dbp3, stronger effect = lower value 0.954 | locus YGL086W, strain mad1, stronger effect = lower value 0.977 | locus YGL167C, strain pmr1, stronger effect = lower value 1.01 | locus YGL173C, strain kem1, stronger effect = lower value 1 | locus YGL227W, strain vid30, stronger effect = lower value 1.01 | locus YGL240W, strain doc1, stronger effect = lower value 1.02 | locus YGL248W, strain PDE1, stronger effect = lower value 0.985 | locus YGL253W, strain hxk2, stronger effect = lower value 0.988 | locus YGR078C, strain PAC10, stronger effect = lower value 0.964 | locus YGR135W, strain pre9, stronger effect = lower value 1.05 | locus YGR229C, strain SMI1, stronger effect = lower value 1 | locus YGR252W, strain gcn5, stronger effect = lower value 1.2 | locus YHR013C, strain ard1, stronger effect = lower value 1.04 | locus YHR027C, strain rpn1, stronger effect = lower value 1.02 | locus YHR030C, strain SLT2, stronger effect = lower value 0.985 and 0.868 | locus YHR079C, strain IRE1 (second series), stronger effect = lower value 0.982 | locus YHR079C, strain IRE1, stronger effect = lower value 0.869 | locus YHR094C, strain hxt1, stronger effect = lower value 0.955 | locus YHR129C, strain ARP1, stronger effect = lower value 0.977 | locus YHR142W, strain chs7, stronger effect = lower value 1.04 | locus YHR200W, strain rpn10, stronger effect = lower value 0.984 | locus YIL066C, strain RNR3, stronger effect = lower value 0.968 | locus YIL073C, strain SPO22, stronger effect = lower value 0.995 | locus YIR030C, strain dcg1, stronger effect = lower value 0.993 | locus YJL092W, strain hpr5, stronger effect = lower value 1.01 | locus YJL095W, strain BCK1 (second series), stronger effect = lower value 1.03 | locus YJL115W, strain asf1, stronger effect = lower value 1 | locus YJL129C, strain trk1, stronger effect = lower value 1.02 | locus YJL134W, strain LCB3, stronger effect = lower value 0.983 | locus YJL154C, strain vps35, stronger effect = lower value 0.997 | locus YJL164C, strain tpk1, stronger effect = lower value 1.03 | locus YJL166W, strain qcr8, stronger effect = lower value 1.05 | locus YJL168C, strain set2, stronger effect = lower value 0.971 | locus YJL187C, strain SWE1 (second series), stronger effect = lower value 0.968 | locus YJL187C, strain SWE1, stronger effect = lower value 1 | locus YJR043C, strain POL32, stronger effect = lower value 0.981 | locus YJR075W, strain HOC1, stronger effect = lower value 0.982 | locus YKL009W, strain mrt4, stronger effect = lower value 0.923 | locus YKL085W, strain MDH1 (second series), stronger effect = lower value 0.938 | locus YKL085W, strain MDH1, stronger effect = lower value 0.938 | locus YKL160W, strain elf1, stronger effect = lower value 1.06 | locus YKR001C, strain vps1, stronger effect = lower value 0.906 | locus YKR026C, strain gcn3, stronger effect = lower value 1 | locus YKR091W, strain srl3, stronger effect = lower value 1.01 | locus YLL001W, strain dnm1, stronger effect = lower value 1.05 | locus YLL026W, stronger effect = lower value 1.01 | locus YLL041C, strain sdh2, stronger effect = lower value 1 | locus YLR027C, strain aat2, stronger effect = lower value 0.995 | locus YLR039C, strain RIC1, stronger effect = lower value 0.91 | locus YLR058C, strain SHM2, stronger effect = lower value 0.972 | locus YLR102C, strain apc9, stronger effect = lower value 0.972 | locus YLR221C, strain rsa3, stronger effect = lower value 1.04 | locus YLR258W, strain gsy2, stronger effect = lower value 1.02 | locus YLR262C, strain YPT6 (second series), stronger effect = lower value 1.01 | locus YLR262C, strain YPT6, stronger effect = lower value 0.873 | locus YLR268W, strain sec22, stronger effect = lower value 0.99 | locus YLR320W, strain mms22, stronger effect = lower value 1.08 | locus YLR330W, strain CHS5, stronger effect = lower value 0.978 | locus YLR342W, strain FKS1 (second series), stronger effect = lower value 0.983 | locus YLR342W, strain FKS1, stronger effect = lower value 1.01 | locus YLR357W, strain rsc2, stronger effect = lower value 0.995 | locus YLR370C, strain arc18, stronger effect = lower value 1.02 | locus YLR371W, strain rom2, stronger effect = lower value 0.953 | locus YLR384C, strain iki3, stronger effect = lower value 1.01 | locus YLR418C, strain cdc73, stronger effect = lower value 1 | locus YML016C, strain PPZ1, stronger effect = lower value 0.982 | locus YML032C, strain rad52, stronger effect = lower value 0.962 | locus YML120C, strain ndi1, stronger effect = lower value 1.05 | locus YML124C, strain tub3, stronger effect = lower value 0.98 | locus YMR058W, strain fet3, stronger effect = lower value 1 | locus YMR078C, strain ctf18, stronger effect = lower value 0.962 | locus YMR125W, strain sto1, stronger effect = lower value 1.02 | locus YMR129W, stronger effect = lower value 1.01 | locus YMR205C, strain PFK2, stronger effect = lower value 1.06 | locus YMR223W, strain ubp8, stronger effect = lower value 1.02 | locus YMR231W, strain pep5, stronger effect = lower value 0.978 | locus YMR307W, strain GAS1, stronger effect = lower value 1 | locus YNL067W, strain RPL9B, stronger effect = lower value 0.986 | locus YNL071W, strain lat1, stronger effect = lower value 1.01 | locus YNL209W, strain ssb2, stronger effect = lower value 1.02 | locus YNL233W, strain BNI4, stronger effect = lower value 0.988 | locus YNL248C, strain rpa49, stronger effect = lower value 1.01 | locus YNL250W, strain rad50, stronger effect = lower value 0.913 | locus YNL298W, strain CLA4, stronger effect = lower value 0.912 | locus YNL307C, strain MCK1, stronger effect = lower value 0.98 | locus YNL322C, strain KRE1 (second series), stronger effect = lower value 1.02 | locus YNR049C, strain mso1, stronger effect = lower value 1.01 | locus YNR052C, strain pop2, stronger effect = lower value 0.981 | locus YOL006C, strain TOP1, stronger effect = lower value 1 | locus YOL012C, strain htz1 1.29 | locus YOL147C, strain pex11, stronger effect = lower value 0.99 | locus YOR001W, strain rrp6, stronger effect = lower value 0.948 | locus YOR061W, strain CKA2, stronger effect = lower value 0.964 | locus YOR069W, strain VPS5, stronger effect = lower value 0.988 | locus YOR070C, strain gyp1, stronger effect = lower value 1.04 | locus YOR080W, strain dia2, stronger effect = lower value 1.01 | locus YOR083W, strain WHI5, stronger effect = lower value 1.05 | locus YOR106W, strain vam3, stronger effect = lower value 1.04 | locus YOR136W, strain idh2, stronger effect = lower value 0.979 | locus YOR144C, strain elg1, stronger effect = lower value 0.989 | locus YOR184W, strain ser1, stronger effect = lower value 0.991 | locus YOR231W, strain MKK1, stronger effect = lower value 0.909 | locus YOR265W, strain rbl2, stronger effect = lower value 1.01 | locus YOR270C, strain vph1, stronger effect = lower value 1.08 | locus YOR290C, strain snf2, stronger effect = lower value 1.01 | locus YOR316C, strain cot1, stronger effect = lower value 0.96 | locus YPL051W, strain arl3, stronger effect = lower value 0.992 | locus YPL078C, strain atp4, stronger effect = lower value 1.04 | locus YPL106C, strain sse1, stronger effect = lower value 1.01 | locus YPL240C, strain hsp82, stronger effect = lower value 1.02 | locus YPL241C, strain CIN2, stronger effect = lower value 0.983 | locus YPL256C, strain CLN2, stronger effect = lower value 0.899 | locus YPR119W, strain clb2, stronger effect = lower value 0.973 | locus YPR163C, strain tif3, stronger effect = lower value 0.981 | locus YPR167C, strain met16, stronger effect = lower value 0.989 | strain wtn01, stronger effect = lower value 0.997
1 (inactive) and 0.835 (active): locus YJL095W, strain BCK1, stronger effect = lower value
